Assay results taken from the supplement of paper PMC6555819.

These sequences were tested on VDR:RXRa (NR concentration 270 nM, RXRa partner concentration 90 nM) (assay: PBM binding z-score (relative to random genomic background probes); higher = stronger binding; sequences stand for … in GC…GCGATTGACAGCGTAGAATGAAGG).
Procedure: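 Protein-binding microarray (Agilent 4x180K custom design, double-stranded 60-nt probes: 5' GC cap, 34-nt variable region, 24-nt constant primer region; full probe sequence given). Purified or IVT nuclear receptor:RXRα heterodimers (3:1 NR:RXRα, mostly 270:90 nM) or homodimers were incubated for 1 h in PBS with 2% milk and no ligand, then detected with Alexa488 antibodies. Fluorescence from o1-orientation probes (~5 replicates averaged) was converted to z-scores against 500 random hg19 background probes. Variable regions are seed direct-repeat (DR0–DR5) sites, all their single-nucleotide variants and half-site ablations.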

| Sequence | PBM binding z-score |
| --- | --- |
| CTATGTTGGTTAAGGGGGTCATTCAGTTTGAAAG | 6.64 |
| TCTCGGAGGACACGAAACGTCAGAGCTCGACATC | -0.163 |
| CGTCCAAGGTCAGTGAGGTCAGTGAATGCCGAGT | 7.42 |
| TAGCCTAGGTCATTCAGGGGCCAGTATGGAAAGC | 3.13 |
| CTATGTAGGTTTAGGGGGTCATTCAGTTTGAAAG | 6.29 |
| ATCTGTAGGTTAGGGTCATTCAGAAAGTAGGGAA | 4.35 |
| CGTCAAAGCTCAACTAAGGTAACGTAAAGCACGC | 0.0405 |
| ATATGTAGGTTAGCTGGGGTCATTCCGACTAGGC | 6.1 |
| AGTCAAAGTTCAGGACGAGGTAAAGTAAAGCACG | 3.01 |
| TTATCAAGGTGAAAGGTCGTTGATGCACGCCTTG | 3.29 |
| CGAACTAGGGCAAAGGACAGTGAAAGGCGACGTA | -0.612 |
| TAGCCTAGGTCATGCGGGCCAGTATAGTGTCGGC | 2.89 |
| TAGCCTAGGACATGCGGGCCAGTATAGTGTCGGC | -0.777 |
| GATAGTTGGTCAGTAAAAGGTCACACACCGGTCG | 3.94 |
| TCATATAGGTTAAAGGTGAAAGTCGGTGTGGTAA | 3.02 |
| TAGCCTAGGTCATTGGACCAGTATAGTACGCATC | 2.08 |
| CAAGCTAGGTCAAGAGGTCAAAGTCCGCTTCCCG | 5.9 |
| CGAGCTAGGTCACCAGGACAGTGAAGAGGTTGGA | 1.63 |
| GATAAAGGGTCAGCTAGAGGCCAGAGTATGGAAA | 3.73 |
| CGAACTCGGTCACCAGGACAGTGAAGAGGTTGGA | 1.87 |

| Sequence | PBM binding z-score |
| --- | --- |
| ATCGAAAGGTCGAAAGTGAGTATACCCACCCGAA | 2.18 |
| CTTTACGGGTCAAGGTTATAGCACGGGTGGTACG | 3.8 |
| CCTAGTAGGTTACGAGGGGGCATTCAGTGCGAAT | 5.12 |
| CGAACTAGGTCACCAGGACAATGAAGAGGTTGGA | 2.21 |
| TCGAGTATGTTACGGGGGCATTCAGGGATGAAGA | 3.48 |
| TCGAGTAGGTTACGGGGGTATTCAGGGATGAAGA | 2.64 |
| CGAACTAGGTCCTTGACAGGACAGTGAATAGTAA | -0.351 |
| CTATGTAGGTTAAGGGGGTTATTCAGTTTGAAAG | 5.71 |
| GATTCAGGGTCAGCTAGAGGCCAGAGTATGGAAA | 4.09 |
| ATATGTAGTTTAGGGTCATTCAGAAAGTAGGGAA | 4.64 |
| ATATGTGGGTTATCGGGTCATTCAGTTTGCGCAT | 5.21 |
| CCGAGTAGGTTACGAGGGGGCATTAAGTGCGAAT | 5.39 |
| CCTTACGGGTCAAGGTTGTAGCACGGGTGGTACG | 3.02 |
| CGAACTAGGTCAAAGGACAGTAAAAGGCGACGTA | 1.55 |
| AGAATGAGGTTACCAGAGATCAGGGAAACGCTTG | 1.72 |
| CCGAGTATGTTACGAGGGGGCATTCAGTGCGAAT | 4.06 |
| CCGAGTAGGTTACGAGGGGGCATTGAGTGCGAAT | 6.16 |
| CCTTACGGGTCGCTGACAGGTTATAGCATTTGGA | 0.961 |
| TAGCCTAGGTCATAGGCCAGTATACCACGCGAAC | 1.74 |
| CGAACTAGGTCAAAGGACAGTCAAAGGCGACGTA | 1.69 |
